BioA inh = blocks M. tuberculosis BioA enzyme activity. inhibition, % at 9.99 µM. purified M. tuberculosis BioA enzyme, plate reader. 0.096% of 360,000 active. AID 602481; in the data active = inhibition above about 40%
PfHsp40 yeast = rescue of PfHsp40-mediated yeast toxicity; S. cerevisiae expressing PfHsp40, growth rescue, ATP luminescence; growth rescue, % at 12.5 µM; 0.68% of 340,000 active; AID 504582; in the data active = growth rescue above about 28%, passing the limit was not always enough;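 also: yeast W303a lacking pdr1 and pdr3 grown in galactose medium; growth measured after three days at 30 °C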
TcdB inh = blocks C. difficile toxin B glycohydrolase activity; P18177; TcdB glycohydrolase enzymatic assay, plate reader; inhibition, % at 9.99 µM; 0.24% of 350,000 active; in the data active = inhibition above about 10%
Yp Topo-I inh = inhibitors of Yersinia pestis topoisomerase I | activity, % at 10 µM | 0.064% of 360,000 active | AID 504884 | Y. pestis Topo-I cleavage product accumulation, plate reader; in the data active = activity above about 50%, passing the limit was not always enough
PrP 5UTR inh = suppresses PrP 5' UTR mRNA reporter expression; cell-based PrP 5' UTR mRNA reporter, plate reader; inhibition, % (concentration not given with the values); 0.35% of 340,000 active; AID 488862; in the data active = inhibition above about 52%; also: 0 = median of the neutral control wells
FadD28 binding = M. tuberculosis FadD28 bisubstrate binding inhibition; FadD28 bisubstrate probe binding, fluorescence polarization; 0.22% of 360,000 active; inhibition, % at 12.5 µM; in the data active = inhibition above about 8.5%, passing the limit was not always enough
PrP UTR cherry = prion 5' UTR mRNA inhibition, cherry-pick retest | AID 504592 | shares compounds with PrP 5UTR inh | inhibition, % at 2.5 µM | 48% of 1,100 active | cell-based prion protein 5' UTR reporter, plate reader; in the data active = inhibition above about 54%
Starred values were filed as active, the others as inactive; ? = inconclusive; · = no result given. Hits are enriched below; roughly 1.2% of the tested compounds scored in any of these assays.

SMILES	BioA inh	PfHsp40 yeast	TcdB inh	Yp Topo-I inh	PrP 5UTR inh	FadD28 binding	PrP UTR cherry
C[C@H]1CN([C@@H](C)CO)C(=O)c2cc(NS(=O)(=O)c3cn(C)cn3)ccc2O[C@H]1CN(C)Cc1ccc(C(F)(F)F)cc1	0	·	-1	·	·	·	·
CN(C)C(=O)c1ccc(-c2ccccc2[C@H]2[C@@H](CO)N(C(=O)C3CCCC3)[C@H]2C#N)cc1	·	·	0	·	·	·	·
COc1ccc(NC(=O)Nc2cnccn2)c(OC)c1	1	-2	1	-9	-16	-1	·
O=C(C[C@@H]1C[C@@H]2c3cc(NC(=O)c4cccnc4)ccc3O[C@@H]2[C@H](CO)O1)NCc1ccccn1	33	·	1	·	·	·	·
Cn1c(=O)c2c(nc(CN3CCN(c4ccccc4F)CC3)n2CCCc2ccccc2)n(C)c1=O	3	-1	·	-3	83*	-1	-3
Cc1cccc(Nc2nc(-c3cccs3)cs2)n1	-1	11	·	3	-119	0	·
COc1ccc(S(=O)(=O)N[C@H]2C=C[C@H](CC(=O)NCCc3ccncc3)O[C@H]2CO)cc1	-5	·	5	·	·	·	·
COC(=O)c1cc(NC(=O)c2nccnc2C(=O)O)cc(C(=O)OC)c1	0	0	0	-3	60*	-1	-29
ClCCCc1cn(C[C@H]2CC[C@@H]([C@@H]3CC[C@H](Cn4cc(CCCCl)nn4)O3)O2)nn1	0	-2	1	4	68*	-2	-13
C=C(C1=CCN(S(=O)C(C)(C)C)[C@@H]1CCO)c1ccccc1 (stereo not given in full)	-1	0	1	-3	59*	0	-14
C[C@@H]1CN([C@@H](C)CO)S(=O)(=O)c2ccc(-c3cccnc3)cc2O[C@@H]1CN(C)C(=O)CC1CC1	1	·	-4	·	·	·	·
CCOCCCNC(=S)NC1CC2CCC(C1)N2Cc1ccccc1 (stereo not given)	·	2	2	6	-38	-2	·
Cc1c(C(=O)OCC(C)C)[nH]c2c1C(=O)CC(c1ccco1)C2 (stereo not given)	-2	0	1	-7	70*	0	85*
CC(C)Cc1cc(C(=O)N2N=C(C(F)F)CC2(O)C(F)F)c2ccccc2n1 (stereo not given)	3	0	·	8	-6	-5	·
CC1(C)Oc2cc3oc(-c4cc(O)cc(O)c4)cc3cc2CC1O (stereo not given)	1	0	0	-14	71*	?	?
CCCCc1cn(C[C@H]2CC[C@@H]([C@@H]3CC[C@H](Cn4cc(CCCC)nn4)O3)O2)nn1	1	0	1	5	-17	-1	·
N#Cc1cn(C2OC(CO)C(O)C2O)c2ncnc(N)c12 (stereo not given)	·	-1	2	-2	58*	0	75*
C[C@H]1CCCCO[C@@H](CN(C)C(=O)Nc2ccc3c(c2)OCO3)[C@@H](C)CN([C@@H](C)CO)C(=O)c2cc(NS(C)(=O)=O)ccc2O1	3	·	0	·	·	·	·
Cc1cc([N+](=O)[O-])c2ccccc2[n+]1[O-]	·	127*	·	-2	87*	-1	98*
COc1cc(C2C(C#N)=C(N)Oc3cc(N)ccc32)cc(OC)c1OC (stereo not given)	-2	1	·	-6	67*	-1	88*
COC(=O)c1cc(C(=O)N2CCN(c3cccc(Cl)c3)CC2)cc([N+](=O)[O-])c1	·	3	1	10	62*	-1	87*
CCOC(=O)C1=CN(Cc2ccco2)S(=O)(=O)N(C)C1c1ccc2ccccc2c1 (stereo not given)	-1	-1	0	6	55*	-1	-7
COCC#Cc1ccc([C@@H]2[C@@H](CO)N3C(=O)CN(C(=O)C4CCCC4)C[C@H]23)cc1	·	·	0	·	·	·	·
CO[C@@H]1CN(C)C(=O)c2cc(NC(=O)c3ccccc3)ccc2OC[C@H](C)N(C(=O)C2CC2)C[C@H]1C	1	·	1	·	·	·	·
Cc1ccc(C(=O)Sc2cccccc2=O)cc1	-2	698*	-1	5	57*	0	?
SMILES	BioA inh	PfHsp40 yeast	TcdB inh	Yp Topo-I inh	PrP 5UTR inh	FadD28 binding	PrP UTR cherry
O=C(Nc1nnc(-c2cccs2)s1)c1cccc(F)c1	15	0	1	-7	74*	-3	-44
O=C(Nc1ccccc1Cl)c1ccc(C(=O)Nc2ccccc2Cl)cc1	·	-1	1	-4	76*	1	1
C=C1C(=O)OC2CC(C)C3C=CC(=O)C3(C)C(O)C12 (stereo not given)	·	0	·	-8	26	1	·
O=C(/C=C/c1ccccc1[N+](=O)[O-])NCCc1ccc(F)cc1	·	1	1	-7	-15	-3	·
CCN1/C(=C/C=C/C=C/C=C/c2sc3ccccc3[n+]2CC)Sc2ccccc21	0	-1	2	7	43	-1	·
COc1ccc(-c2cc3nc(C)n(N)c(=O)c3s2)cc1	0	-7	1	-3	91*	-3	92*
COCCNC(=O)C[C@@H]1C=C[C@H](NS(=O)(=O)c2ccc(C)cc2)[C@H](CO)O1	-2	·	-1	·	·	·	·
O=C(Nc1nc2cc3c(cc2s1)OCO3)C1=COCCO1	0	0	1	-13	70*	-3	64*
OCC1OC(n2ccc3c(NO)ncnc32)C(O)C1O (stereo not given)	·	0	1	-2	89*	-2	85*
Cc1ccc(NC(=O)CN(C)C(=O)C2COc3ccccc3O2)cc1 (stereo not given)	·	0	1	-3	75*	-1	-9
CC(C)c1ccc(OCC(=O)NNC(=O)c2cnccn2)cc1	·	1	2	-2	62*	-2	3
C[C@@H]1CCCCO[C@H](CN(C)C(=O)CCC(F)(F)F)[C@H](C)CN([C@H](C)CO)C(=O)c2cc(NS(=O)(=O)c3cn(C)cn3)ccc2O1	-2	·	0	·	·	·	·
CCOc1ccccc1C(=O)N1CCN(c2ccc(C(F)(F)F)cn2)CC1	2	2	1	28	62*	-1	8
C[C@H]1CN([C@@H](C)CO)C(=O)Cc2cc(NC(=O)CCCCCC(=O)Nc3ccccc3N)ccc2O[C@H]1CN(C)S(=O)(=O)c1cn(C)cn1	-2	·	0	·	·	·	·
C[C@H]1[C@@H](OS(=O)(=O)O)C[C@@H]2C[C@H]([C@@H](O)c3cc(=O)[nH]c(=O)[nH]3)NC3=NC[C@H]1N32	-1	·	·	4	61*	-2	66*
COc1ccc(C(=O)NCCc2ccc(Cl)cc2)cc1S(=O)(=O)N1CCCCC1C (stereo not given)	0	2	0	33	-5	7	·
COc1ccc(OC)c(C2C3=C(COC3=O)Nc3cc4c(cc32)OCO4)c1 (stereo not given)	-3	8	·	2	58*	-1	90*
O=[N+]([O-])c1ccccc1S(=O)(=O)N1CCN(Cc2ccc(OCCO)cc2)CC1	2	·	2	·	·	·	·
COc1ccc(NC(=S)N(CCC(C)C)C2CCN(C(C)C)CC2)cc1	1	0	1	-10	-18	·	·
